Among the data in PubChem BioAssay (NCI) are growth values, retold here.

Test in all cases: NCI-60 one-dose screen, 48 h (100 = growth as untreated, 0 = no growth, -100 = all killed)
Holding throughout (settings): 10 µM unless noted

Experiment [1] deals with NCI-H23 lung.
In experiment [2] the test system is NCI-H226 lung.
Experiment [3] concerns NCI-H322M lung.
Experiment [4] relates to NCI-H460 lung.
For experiment [5], the system named is HOP-92 NSCLC.
In experiment [6] the test system is NCI-H522 lung.
In experiment [7] the test system is A549/ATCC NSCLC.
The subject of experiment [8] is 786-0 renal.
In experiment [9] the test system is COLO 205 colon.
Experiment [10] relates to HOP-62 NSCLC.

The panel holds about 83,000 compounds, 20% with a hit somewhere; the sample as a whole holds those more often.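 For each line, cells grew in 96-well plates with the test compound present at a single concentration for 48 hours.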 Values without a mark were called inactive. The source made the active and inactive calls. How the source made its calls: active means growth percent below 10; inactive means the rest.

`O=C1Nc2c(ccc(Cl)c2Cl)/C1=C\c1ccc(C(F)(F)F)cc1`: the growth in [1] was 68.8%; in [2], 59.1%; in experiment [3] it was 75.5%; in [4], 89.7%; in experiment [5], 57.8%; in experiment [6], 76.4%. The growth in experiment [7] is 84.1%; in experiment [8], 90.7%; in [9], 100%.
On to `COc1cc(-c2nn(-c3ccc(C(=O)O)cc3)cc2C(=O)O)ccc1O`, for which the growth was 63% in experiment [1]; 102% in [2]; 98.5% in experiment [3]; 61.9% in [4]; 58.8% in experiment [5]; 12% in experiment [6]. For the same compound, the values for the growth in experiment [7], in [8] and in experiment [9] were 78.2%, 78.3% and 113%, respectively.
For `O=C1c2c(O)cc(O)cc2-c2c(-c3ccc(O)cc3)oc3cc(O)cc1c23`, the growth was 39.9% in experiment [1]; 61.2% in [2]; 65.2% in [3]; 10% in experiment [4]; 44.6% in [5]; 11% in experiment [6]. For the same compound, the growth is 43.2% in [7], 41.8% in experiment [8] and 86.2% in [9].
As for `CC1=C(O)C(=O)C(C(C#N)(C#N)C(C#N)C#N)C1` (stereo unspecified), the growth in experiment [1] is 92.4%; in [2], 96.4%; in [3], 85.8%; in experiment [4], 102%; in experiment [5] it was 112%; in experiment [6] it was 85.8%. The growth in [7] was 101%; in experiment [8], 106%; in experiment [9] it was 105%.
Regarding `O=c1cc(CSc2nnc(-c3ccc(F)cc3)o2)c2ccc3ccccc3c2o1`, the growth in experiment [1] is 84.3%; in experiment [2], 81.1%; in experiment [3], 100%; in [4] it was 101%; in [5], 92.2%; in experiment [6], 83.8%. The growth in [7] is 85.5%; in [8] it was 104%; in experiment [9], 117%.
Take `CC(O)CN(CC(C)O)c1ccc2c(c1)Cc1cc([N+](=O)[O-])ccc1-2` (stereo unspecified): the growth was 93.5% in [1]; 101% in [2]; 65.8% in experiment [3]; 104% in experiment [4]; 88.7% in [5]; 80% in [6]. The growth in experiment [7] is 119%; in [8], 107%; in experiment [9], 104%.
On to `CCOC(=O)c1c(C)oc2ncnc(N3CCN(C(=S)Nc4ccccc4)CC3)c12`, for which the growth in experiment [1] was 90.8%; in [2] it was 87.2%; in experiment [3], 92.3%; in experiment [4], 103%; in [5] it was 83.3%; in [6], 80.9%. The growth in experiment [7] is 92%; in [8] it was 97.8%; in [9], 104%.
Turning to `COc1ccc(C2CC(c3ccc(Cl)cc3)=NN2/C=C2\SC(=S)N(NC(=O)Cc3ccccc3Nc3c(Cl)cccc3Cl)C2=O)cc1` (stereo unspecified), the growth in [1] is 80.1%; in [2] it was 68.8%; in experiment [3] it was 85%; in experiment [10] it was 79.1%; in experiment [4], 81.8%; in experiment [5], -2.84% (active). The figures for the growth in [7], in experiment [8] and in experiment [9] were 57.8%, -55.2% (active) and 30%, respectively.
On to `N#Cc1c(-c2ccc(Cl)cc2)nc(N=Nc2c(O)[nH]c3ccc(Cl)cc23)nc1N1CCOCC1`, for which the growth in experiment [1] is 84.8%; in [2], 85.6%; in [3], 96.5%; in [4] it was 98.4%; in [5] it was 89.5%; in [6], 93.6%. The growth in [7] is 102%; in experiment [8], 103%; in experiment [9], 105%.
For `COc1ccc(CCNc2nc3c(c(=O)n(Cc4ccc(Br)cc4)c(=O)n3C)n2C)cc1OC`, the growth was 84.1% in [1]; 86.6% in experiment [2]; 93.8% in [3]; 96.9% in experiment [4]; 92.8% in [5]; 84.2% in experiment [6]. For the same compound, the results for the growth in experiment [7], in experiment [8] and in experiment [9] were 90%, 102% and 103%, respectively.
`Cc1nc2ccccc2n1C(=O)C[C@@H]1NC(=S)NC1=O`: the growth in experiment [1] was 95.5%; in experiment [2], 92.4%; in experiment [3] it was 96%; in experiment [10], 93.2%; in [4], 104%; in experiment [5] it was 123%. Further, the growth in [8] is 101%; in [9], 98.9%.
Consider `CCCn1c(=O)[nH]c(N)c([C@H]2c3ccccc3Oc3[nH]c(=O)n(CCC)c(=O)c32)c1=O`, for which the growth in experiment [1] was 86.2%; in experiment [2] it was 102%; in experiment [3], 85.4%; in experiment [4] it was 111%; in [5] it was 102%; in experiment [6], 20.7%. Further, the growth in experiment [7] is 84.8%; in [8], 82.7%; in experiment [9], 86.4%.
Turning to `O=C1/C(=C/c2ccccc2O)N=C2SCCCN12`, the growth in experiment [1] was 80.9%; in experiment [2], 97.2%; in experiment [3], 97.5%; in [4] it was 103%; in experiment [5] it was 80.9%; in [6], 79.7%. The growth is 101% in [7], 98.8% in experiment [8] and 99.9% in experiment [9].
Consider `Nc1ccc(-c2cc3c(NCc4ccccc4)ncnc3s2)cc1`, for which the growth in experiment [1] was 66.6%; in experiment [2] it was 65.9%; in experiment [3], 60.7%; in experiment [10], 92.1%; in [4], 90.7%; in experiment [5] it was 85.5%. Besides, the growth in [8] is 79.2%; in [9], 108%.
On to `C=C1C(=O)O[C@H]2[C@H]1CC/C(COC(=O)NCCc1ccc(OC)c(OC)c1)=C\CC[C@@]1(C)O[C@@H]21`, for which the growth is 59.2% in experiment [1]; 82.6% in experiment [2]; 88% in experiment [3]; 93.9% in [4]; 26.6% in experiment [5]; -79.9% (active) in experiment [6]. Also, the values for the growth in experiment [7], in [8] and in experiment [9] were 86.4%, 77.7% and 12.7%, respectively.
Take `Cc1ccc(NC(=O)/C=C/c2ccccc2)c(C(N)=O)c1`: the growth is 58.6% in [1]; 68.2% in experiment [2]; 63.1% in experiment [3]; 10.5% in experiment [4]; 62.9% in [5]; -8.74% (active) in experiment [6]. In addition, the figures for the growth in experiment [7], in [8] and in experiment [9] were 25.7%, 60.7% and -21.2% (active), respectively.
Consider `Cc1nc(Nc2ccc(F)c(Cl)c2)sc1C(=O)O`, for which the growth in experiment [1] was 15.7%; in [2], 26.9%; in experiment [3], 54.3%; in [4], 18.1%; in experiment [5], -23.8% (active); in experiment [6], -9.27% (active). Further, the growth is 12.9% in [7], 19.6% in [8] and 5.72% (active) in experiment [9].
Turning to `CCOc1cc2ncc(C#N)c(Nc3ccc(F)c(Cl)c3)c2cc1NC(=O)CC1CCSS1` (stereo unspecified), the growth in experiment [1] is -50.6% (active); in [3] it was -74.5% (active); in experiment [10], -66% (active); in [4] it was -64.4% (active); in experiment [5], -15.3% (active); in experiment [6], -48.6% (active). Moreover, the results for the growth in experiment [7], in experiment [8] and in experiment [9] were -75.6% (active), 12.1% and -73.5% (active), respectively.
As to `CCN=C1C=CC(=C(c2ccc(N)cc2)c2ccc(N(CC)CC)c(C)c2)C=C1`, the growth was -14.9% (active) in experiment [1]; 3.81% (active) in experiment [3]; 9.19% (active) in experiment [10]; -53.9% (active) in experiment [4]; -40.5% (active) in experiment [5]; -5.45% (active) in experiment [6]. Moreover, the growth is 10.3% in [7], -47.2% (active) in experiment [8] and -43.1% (active) in experiment [9].
As for `COc1cccc(/C=C2\SC(=Nc3ccc(NC(C)=O)cc3)NC2=O)c1OC`, the growth in experiment [1] was 92.2%; in [3] it was 94.3%; in [10], 92.3%; in experiment [4], 99.7%; in experiment [5], 55.3%; in experiment [7] it was 96%. Also, the growth in [8] is 67.9%; in experiment [9], 111%.
For `O=C(/C=C/c1cccc([N+](=O)[O-])c1)c1ccc(O)c(CN2CCN(c3cc4c(cc3F)c(=O)c(C(=O)O)cn4C3CC3)CC2)c1`, the growth in experiment [1] is 37.3%; in experiment [3] it was 61.4%; in experiment [10] it was 43.7%; in [4], 37.1%; in experiment [5], 59%; in experiment [6] it was 16.3%. For the same compound, the growth in experiment [7] was 32.2%; in [8] it was -11.2% (active); in [9] it was 60.1%.
As for `Oc1ccc(N=Cc2ccccc2O)cc1`, the growth was 92.3% in experiment [1]; 90.6% in experiment [3]; 93.6% in experiment [10]; 96.4% in experiment [4]; 75.3% in [5]; 81.3% in experiment [6]. The figures for the growth in experiment [7], in [8] and in experiment [9] were 101%, 93.4% and 120%, respectively.
For `COc1ccc2c(c1)CC/C(=C\c1cncc(Br)c1)C2=O`, the growth in experiment [1] is 92.7%; in experiment [2] it was 111%; in [3], 106%; in [4], 103%; in experiment [5], 84.4%; in [7] it was 95.3%. Besides, the growth was 92.7% in [8] and 106% in experiment [9].
With `O=C1c2ccccc2C(=O)c2c1ccc1[nH]c(-c3cccs3)nc21`, the growth in experiment [1] was 84.5%; in [3], 60.9%; in experiment [10], 102%; in experiment [4], 73.7%; in experiment [5], 80.8%; in experiment [6] it was 78.9%. Moreover, the growth is 66.7% in experiment [7], 99.9% in [8] and 103% in [9].
In the case of `COc1cc2nc(N3CCCC3)nc(Nc3ccccc3)c2cc1OC`, the growth was 2.6% (active) in experiment [1]; 19.3% in experiment [3]; 16.3% in experiment [10]; -42.1% (active) in experiment [4]; -25.9% (active) in experiment [5]; -53% (active) in experiment [6]. Besides, the values for the growth in experiment [7], in experiment [8] and in experiment [9] were -39.8% (active), -90.5% (active) and -84.1% (active), respectively.
With `CCOC(=O)C(C)(C#N)C1C=CCCC1` (stereo unspecified), the growth in experiment [1] was 83.3%; in [3] it was 80.4%; in [10], 89.8%; in [4], 98.8%; in experiment [5] it was 78.2%; in [6], 104%. In addition, the values for the growth in [7], in experiment [8] and in experiment [9] were 92.5%, 87% and 106%, respectively.
Consider `O=C1/C(=C/c2ccccc2)SC(=S)N1CCc1ccc(O)cc1`, for which the growth was 98% in [1]; 97.1% in experiment [3]; 94% in experiment [10]; 99.4% in experiment [4]; 79.9% in experiment [5]; 54.8% in [6]. For the same compound, the growth was 93.6% in [7], 89.5% in [8] and 108% in experiment [9].
Regarding `CC(C)(C)CC(C)(C)c1ccc(OCCOCC[N+](C)(C)Cc2ccccc2)cc1`, the growth in experiment [1] was 2.23% (active); in [3], 47.7%; in experiment [10] it was -56.7% (active); in experiment [4], 1.33% (active); in experiment [5], -58.7% (active); in experiment [6], -44.9% (active). The growth in experiment [7] was 25.5%; in experiment [9] it was -86.5% (active).
With `CC[C@H]1OC(=O)[C@H](C)[C@@H](O[C@H]2C[C@@](C)(OC)[C@@H](O)[C@H](C)O2)[C@H](C)[C@@H](O[C@@H]2O[C@H](C)C[C@H](N(C)C)[C@H]2O)[C@](C)(O)C[C@H](C)CN(C)[C@H](C)[C@@H](O)[C@]1(C)O`, the growth was 93.7% in experiment [1]; 104% in experiment [3]; 97.7% in experiment [10]; 102% in [4]; 67.5% in [5]; 104% in experiment [6]. Further, the growth was 104% in [7], 91.7% in experiment [8] and 45.6% in experiment [9].
